Assay results published in PubChem BioAssay AID1159580 (chemical genetic matrix, 2015).
The campaign covered roughly 5,500 compounds. About 2,000 (36%) were called active. Inconclusive results (about 18%) are left out. No stated cut-off is given here; in the data, active means normalized growth mostly below about 0.91 (no sharp cut-off); inconclusive means no clear call, values can overlap the other calls; inactive means mostly above about 0.92. Some of the results follow.

Assay: chemical genetic growth profiling, strain panel (AID 1159580);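 further: tested at 20 µM; growth read once vehicle control cultures reached saturation at 30 °C; 1 = growth at the plate median or of vehicle wells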
Settings: growth OD

Measured: normalized growth

Clc1ccc(CSC(Cn2ccnc2)c2ccc(Cl)cc2Cl)cc1 (stereo not given)
active: S. cerevisiae deletion strains, locus YJR075W, strain HOC1, stronger effect = lower value 0.0603 | S. cerevisiae deletion strains, locus YKL009W, strain mrt4, stronger effect = lower value 0.0877 | S. cerevisiae deletion strains, locus YKL068W, stronger effect = lower value 0.0746 | S. cerevisiae deletion strains, locus YKL085W, strain MDH1 (second series), stronger effect = lower value 0.0615 | S. cerevisiae deletion strains, locus YKL085W, strain MDH1, stronger effect = lower value 0.0615 | S. cerevisiae deletion strains, locus YKL160W, strain elf1, stronger effect = lower value 0.065 | S. cerevisiae deletion strains, locus YKL190W, strain CNB1, stronger effect = lower value 0.0451 | S. cerevisiae deletion strains, locus YKR001C, strain vps1, stronger effect = lower value 0.0681 | S. cerevisiae deletion strains, locus YKR026C, strain gcn3, stronger effect = lower value 0.0654 | S. cerevisiae deletion strains, locus YKR091W, strain srl3, stronger effect = lower value 0.0606 | S. cerevisiae deletion strains, locus YLL001W, strain dnm1, stronger effect = lower value 0.0654 | S. cerevisiae deletion strains, locus YLL026W, stronger effect = lower value 0.0574 | S. cerevisiae deletion strains, locus YLL041C, strain sdh2, stronger effect = lower value 0.0577 | S. cerevisiae deletion strains, locus YLR027C, strain aat2, stronger effect = lower value 0.0604 | S. cerevisiae deletion strains, locus YLR039C, strain RIC1, stronger effect = lower value 0.079 | S. cerevisiae deletion strains, locus YLR058C, strain SHM2, stronger effect = lower value 0.0452 | S. cerevisiae deletion strains, locus YLR102C, strain apc9, stronger effect = lower value 0.0588 | S. cerevisiae deletion strains, locus YLR113W, strain HOG1, stronger effect = lower value 0.116 | S. cerevisiae deletion strains, locus YLR221C, strain rsa3, stronger effect = lower value 0.0604 | S. cerevisiae deletion strains, locus YLR258W, strain gsy2, stronger effect = lower value 0.0614 | S. cerevisiae deletion strains, locus YLR262C, strain YPT6 (second series), stronger effect = lower value 0.0789 | S. cerevisiae deletion strains, locus YLR262C, strain YPT6, stronger effect = lower value 0.103 | S. cerevisiae deletion strains, locus YLR268W, strain sec22, stronger effect = lower value 0.0568 | S. cerevisiae deletion strains, locus YLR320W, strain mms22, stronger effect = lower value 0.0761 | S. cerevisiae deletion strains, locus YLR330W, strain CHS5, stronger effect = lower value 0.0514 | S. cerevisiae deletion strains, locus YLR342W, strain FKS1 (second series), stronger effect = lower value 0.0606 | S. cerevisiae deletion strains, locus YLR342W, strain FKS1, stronger effect = lower value 0.0676 | S. cerevisiae deletion strains, locus YLR357W, strain rsc2, stronger effect = lower value 0.12 | S. cerevisiae deletion strains, locus YLR370C, strain arc18, stronger effect = lower value 0.0635 | S. cerevisiae deletion strains, locus YLR371W, strain rom2, stronger effect = lower value 0.0606 | S. cerevisiae deletion strains, locus YLR384C, strain iki3, stronger effect = lower value 0.0593 | S. cerevisiae deletion strains, locus YLR418C, strain cdc73, stronger effect = lower value 0.0853 | S. cerevisiae deletion strains, locus YML016C, strain PPZ1, stronger effect = lower value 0.0444 | S. cerevisiae deletion strains, locus YML032C, strain rad52, stronger effect = lower value 0.0643 | S. cerevisiae deletion strains, locus YML120C, strain ndi1, stronger effect = lower value 0.0571 | S. cerevisiae deletion strains, locus YML124C, strain tub3, stronger effect = lower value 0.0572 | S. cerevisiae deletion strains, locus YMR058W, strain fet3, stronger effect = lower value 0.0638 | S. cerevisiae deletion strains, locus YMR078C, strain ctf18, stronger effect = lower value 0.0695 | S. cerevisiae deletion strains, locus YMR125W, strain sto1, stronger effect = lower value 0.0785 | S. cerevisiae deletion strains, locus YMR129W, stronger effect = lower value 0.0574 | S. cerevisiae deletion strains, locus YMR205C, strain PFK2, stronger effect = lower value 0.0897 | S. cerevisiae deletion strains, locus YMR223W, strain ubp8, stronger effect = lower value 0.0591 | S. cerevisiae deletion strains, locus YMR231W, strain pep5, stronger effect = lower value 0.146 | S. cerevisiae deletion strains, locus YMR263W, strain SAP30, stronger effect = lower value 0.0544 | S. cerevisiae deletion strains, locus YMR307W, strain GAS1, stronger effect = lower value 0.12 | S. cerevisiae deletion strains, locus YNL067W, strain RPL9B, stronger effect = lower value 0.0471 | S. cerevisiae deletion strains, locus YNL071W, strain lat1, stronger effect = lower value 0.0619 | S. cerevisiae deletion strains, locus YNL128W, strain TEP1, stronger effect = lower value 0.0608 | S. cerevisiae deletion strains, locus YNL183C, strain NPR1, stronger effect = lower value 0.000263 | S. cerevisiae deletion strains, locus YNL209W, strain ssb2, stronger effect = lower value 0.0676 | S. cerevisiae deletion strains, locus YNL233W, strain BNI4, stronger effect = lower value 0.0515 | S. cerevisiae deletion strains, locus YNL248C, strain rpa49, stronger effect = lower value 0.0789 | S. cerevisiae deletion strains, locus YNL250W, strain rad50, stronger effect = lower value 0.0722 | S. cerevisiae deletion strains, locus YNL271C, strain bni1, stronger effect = lower value 0.0682 | S. cerevisiae deletion strains, locus YNL298W, strain CLA4, stronger effect = lower value 0.0628 | S. cerevisiae deletion strains, locus YNL307C, strain MCK1, stronger effect = lower value 0.0686 | S. cerevisiae deletion strains, locus YNL322C, strain KRE1 (second series), stronger effect = lower value 0.0666 | S. cerevisiae deletion strains, locus YNL322C, strain KRE1, stronger effect = lower value 0.045 | S. cerevisiae deletion strains, locus YNR049C, strain mso1, stronger effect = lower value 0.0586 | S. cerevisiae deletion strains, locus YNR052C, strain pop2, stronger effect = lower value 0.0598 | S. cerevisiae deletion strains, locus YOL006C, strain TOP1, stronger effect = lower value 0.0991 | S. cerevisiae deletion strains, locus YOL012C, strain htz1 0.137 | S. cerevisiae deletion strains, locus YOL147C, strain pex11, stronger effect = lower value 0.0557 | S. cerevisiae deletion strains, locus YOR001W, strain rrp6, stronger effect = lower value 0.0726 | S. cerevisiae deletion strains, locus YOR061W, strain CKA2, stronger effect = lower value 0.0436 | S. cerevisiae deletion strains, locus YOR069W, strain VPS5, stronger effect = lower value 0.0456 | S. cerevisiae deletion strains, locus YOR070C, strain gyp1, stronger effect = lower value 0.0632 | S. cerevisiae deletion strains, locus YOR080W, strain dia2, stronger effect = lower value 0.0638 | S. cerevisiae deletion strains, locus YOR083W, strain WHI5, stronger effect = lower value 0.0689 | S. cerevisiae deletion strains, locus YOR106W, strain vam3, stronger effect = lower value 0.0699 | S. cerevisiae deletion strains, locus YOR136W, strain idh2, stronger effect = lower value 0.0693 | S. cerevisiae deletion strains, locus YOR144C, strain elg1, stronger effect = lower value 0.0562 | S. cerevisiae deletion strains, locus YOR184W, strain ser1, stronger effect = lower value 0.0618 | S. cerevisiae deletion strains, locus YOR231W, strain MKK1, stronger effect = lower value 0.102 | S. cerevisiae deletion strains, locus YOR265W, strain rbl2, stronger effect = lower value 0.0591 | S. cerevisiae deletion strains, locus YOR270C, strain vph1, stronger effect = lower value 0.111 | S. cerevisiae deletion strains, locus YOR290C, strain snf2, stronger effect = lower value 0.0745 | S. cerevisiae deletion strains, locus YOR316C, strain cot1, stronger effect = lower value 0.0584 | S. cerevisiae deletion strains, locus YPL051W, strain arl3, stronger effect = lower value 0.0666 | S. cerevisiae deletion strains, locus YPL078C, strain atp4, stronger effect = lower value 0.0762 | S. cerevisiae deletion strains, locus YPL106C, strain sse1, stronger effect = lower value 0.0973 | S. cerevisiae deletion strains, locus YPL240C, strain hsp82, stronger effect = lower value 0.0582 | S. cerevisiae deletion strains, locus YPL241C, strain CIN2, stronger effect = lower value 0.0455 | S. cerevisiae deletion strains, locus YPL256C, strain CLN2, stronger effect = lower value 0.113 | S. cerevisiae deletion strains, locus YPR119W, strain clb2, stronger effect = lower value 0.061 | S. cerevisiae deletion strains, locus YPR141C, strain kar3, stronger effect = lower value 0.0736 | S. cerevisiae deletion strains, locus YPR163C, strain tif3, stronger effect = lower value 0.067 | S. cerevisiae deletion strains, locus YPR167C, strain met16, stronger effect = lower value 0.0596 | S. cerevisiae deletion strains, strain wtn01, stronger effect = lower value 0.0571 | S. cerevisiae strains, strain wild type, stronger effect = lower value 0.0459
